# Test results as given in PubChem BioAssay AID1159580 (chemical genetic matrix, 2015).
# Where “and” joins values, the source holds several entries; their conditions need not be identical. Equal entries are not always repeated. About 2,000 (36%) of roughly 5,500 compounds were called active. Inconclusive results (about 18%) are left out. This is one part of the list. A number with no mark means an inactive call. Rule as the data show it: active = normalized growth mostly below about 0.91 (no sharp cut-off); inconclusive = no clear call, values can overlap the other calls; inactive = mostly above about 0.92. Where a SMILES comes first, the peptide text is derived from it. [ ]: non-standard residue; d: D form. Orn = NCCC[CH](N)C(=O)O
# Assay: chemical genetic growth profiling, strain panel (AID 1159580);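 also: tested at 20 µM; growth read once vehicle control cultures reached saturation at 30 °C; 1 = growth at the plate median or of vehicle wells; lower values mean less growth of the strain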
# Settings: S. cerevisiae deletion strains, growth OD
smiles,measurement,setting,value
CC(C)CC1NC(=O)C(CCCN)NC(=O)C(C(C)C)NC(=O)C2CCCN2C(=O)C(Cc2ccccc2)NC(=O)C(CC(C)C)NC(=O)C(CCCN)NC(=O)C(C(C)C)NC(=O)C2CCCN2C(=O)C(Cc2ccccc2)NC1=O (stereo unspecified) (cyclo(FPV[Orn]LFPV[Orn]L); configuration not given here),normalized growth,"locus YAL013W, strain DEP1, hits give low values",1.01
same,normalized growth,"locus YAL021C, strain ccr4, hits give low values",0.995
same,normalized growth,"locus YAL026C, strain drs2, hits give low values",0.911
same,normalized growth,"locus YAL030W, strain snc1, hits give low values",1.03
same,normalized growth,"locus YBL061C, strain skt5, hits give low values",1.02
same,normalized growth,"locus YBR009C, strain hhf1, hits give low values",1.01
same,normalized growth,"locus YBR021W, strain FUR4, hits give low values",0.931
same,normalized growth,"locus YBR023C, strain chs3, hits give low values",1.01
same,normalized growth,"locus YBR171W, strain sec66, hits give low values",1.07
same,normalized growth,"locus YBR229C, strain ROT2, hits give low values",1.01
same,normalized growth,"locus YBR231C, strain swc5, hits give low values",0.934
same,normalized growth,"locus YBR279W, strain paf1, hits give low values",1.02
same,normalized growth,"locus YCL011C, strain gbp2, hits give low values",1.02
same,normalized growth,"locus YCL016C, strain dcc1, hits give low values",1
same,normalized growth,"locus YCL029C, strain bik1, hits give low values",0.986
same,normalized growth,"locus YCL061C, strain MRC1, hits give low values",1.03
same,normalized growth,"locus YCL069W, strain vba3, hits give low values",1.03
same,normalized growth,"locus YCR088W, strain abp1, hits give low values",1.03
same,normalized growth,"locus YDL005C, strain med2, hits give low values",1.02
same,normalized growth,"locus YDL035C, strain GPR1, hits give low values",0.992
same,normalized growth,"locus YDL040C, strain nat1, hits give low values",1.02
same,normalized growth,"locus YDL074C, strain BRE1, hits give low values",0.964
same,normalized growth,"locus YDL101C, strain DUN1, hits give low values",1
same,normalized growth,"locus YDL134C, strain PPH21, hits give low values",1.01
same,normalized growth,"locus YDL185W, strain tfp1, hits give low values",0.249 (active)
same,normalized growth,"locus YDL192W, strain arf1, hits give low values",0.104 (active)
same,normalized growth,"locus YDR001C, strain nth1, hits give low values",1.03
same,normalized growth,"locus YDR069C, strain doa4, hits give low values",0.905
same,normalized growth,"locus YDR101C, strain arx1, hits give low values",0.998
same,normalized growth,"locus YDR137W, strain rgp1, hits give low values",0.307 (active)
same,normalized growth,"locus YDR150W, strain NUM1, hits give low values",1.02
same,normalized growth,"locus YDR159W, strain sac3, hits give low values",1.02
same,normalized growth,"locus YDR162C, strain NBP2, hits give low values",1.01
same,normalized growth,"locus YDR195W, strain ref2",0.363 (active)
same,normalized growth,"locus YDR297W, strain sur2, hits give low values",1.03
same,normalized growth,"locus YDR318W, strain mcm21, hits give low values",1.01
same,normalized growth,"locus YDR334W, strain swr1, hits give low values",1.02
same,normalized growth,"locus YDR335W, strain msn5, hits give low values",1.05
same,normalized growth,"locus YDR388W, hits give low values",0.989
same,normalized growth,"locus YDR392W, strain spt3, hits give low values",0.963
same,normalized growth,"locus YDR502C, strain sam2, hits give low values",0.997
same,normalized growth,"locus YEL003W, strain gim4, hits give low values",1.01
same,normalized growth,"locus YEL037C, strain rad23, hits give low values",1.04
same,normalized growth,"locus YEL061C, strain CIN8 (second series), hits give low values",1.04
same,normalized growth,"locus YEL061C, strain CIN8, hits give low values",1.02
same,normalized growth,"locus YER015W, strain faa2, hits give low values",1.01
same,normalized growth,"locus YER016W, strain bim1, hits give low values",1.03
same,normalized growth,"locus YER110C, hits give low values",0.987
same,normalized growth,"locus YER111C, strain swi4, hits give low values",1.05
same,normalized growth,"locus YER155C, strain BEM2 (second series), hits give low values",0.775 (active)
same,normalized growth,"locus YER155C, strain BEM2, hits give low values",0.991
same,normalized growth,"locus YER167W, strain BCK2, hits give low values",1.02
same,normalized growth,"locus YFR010W, strain ubp6, hits give low values",1.01
same,normalized growth,"locus YGL078C, strain dbp3, hits give low values",0.993
same,normalized growth,"locus YGL167C, strain pmr1, hits give low values",1.04
same,normalized growth,"locus YGL173C, strain kem1, hits give low values",1.02
same,normalized growth,"locus YGL227W, strain vid30, hits give low values",1.05
same,normalized growth,"locus YGL240W, strain doc1, hits give low values",0.992
same,normalized growth,"locus YGL248W, strain PDE1, hits give low values",1.01
same,normalized growth,"locus YGL253W, strain hxk2, hits give low values",1.03
same,normalized growth,"locus YGR078C, strain PAC10, hits give low values",1.07
same,normalized growth,"locus YGR135W, strain pre9, hits give low values",0.981
same,normalized growth,"locus YGR229C, strain SMI1, hits give low values",0.844
same,normalized growth,"locus YGR252W, strain gcn5, hits give low values",0.924
same,normalized growth,"locus YHR013C, strain ard1, hits give low values",1.1
same,normalized growth,"locus YHR027C, strain rpn1, hits give low values",1.05
same,normalized growth,"locus YHR030C, strain SLT2, hits give low values",1 and 0.948
same,normalized growth,"locus YHR079C, strain IRE1 (second series), hits give low values",1.01
same,normalized growth,"locus YHR079C, strain IRE1, hits give low values",0.993
same,normalized growth,"locus YHR094C, strain hxt1, hits give low values",1.01
same,normalized growth,"locus YHR129C, strain ARP1, hits give low values",1.02
same,normalized growth,"locus YHR142W, strain chs7, hits give low values",1.02
same,normalized growth,"locus YIL066C, strain RNR3, hits give low values",0.999
same,normalized growth,"locus YIL073C, strain SPO22, hits give low values",1.52 [resistant] (active)
same,normalized growth,"locus YIL125W, strain kgd1, hits give low values",1
same,normalized growth,"locus YIR030C, strain dcg1, hits give low values",1
same,normalized growth,"locus YJL092W, strain hpr5, hits give low values",1.04
same,normalized growth,"locus YJL095W, strain BCK1 (second series), hits give low values",1.02
same,normalized growth,"locus YJL095W, strain BCK1, hits give low values",0.965 and 0.972
same,normalized growth,"locus YJL115W, strain asf1, hits give low values",1.07
same,normalized growth,"locus YJL129C, strain trk1, hits give low values",1.01
same,normalized growth,"locus YJL134W, strain LCB3, hits give low values",1.01
same,normalized growth,"locus YJL154C, strain vps35, hits give low values",1.01
same,normalized growth,"locus YJL164C, strain tpk1, hits give low values",1.03
same,normalized growth,"locus YJL166W, strain qcr8, hits give low values",1.02
same,normalized growth,"locus YJL168C, strain set2, hits give low values",1
same,normalized growth,"locus YJL187C, strain SWE1 (second series), hits give low values",0.992
same,normalized growth,"locus YJL187C, strain SWE1, hits give low values",1.04
same,normalized growth,"locus YJR043C, strain POL32, hits give low values",0.983
same,normalized growth,"locus YJR066W, strain TOR1, hits give low values",0.935
same,normalized growth,"locus YJR075W, strain HOC1, hits give low values",1.01
